Screening data (PubChem)
Hits are enriched below; roughly 2.8% of the tested compounds scored in any of these assays.
Pol kappa inh-1 – DNA polymerase kappa (human) inhibition; Potency, µM (highest dose often 107 µM), inactives show at the top dose activity, negative = inhibition, hits mostly inhibitors; purified Pol kappa, fluorescent DNA synthesis assay, 10 min; Q9UBT6; 400,000 tested, 0.53% active; note: potency is the fitted concentration of half-maximal effect; % is set by controls: 0 for no effect and ±100 for the full control effect
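10 nM Pol kappa was preincubated with compounds for 15 min at room temperature. Reaction started with 50 nM (final) substrate. Fluorescence read kinetically at 0 and 10 min.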
Pol beta inh – blocks human DNA polymerase beta activity; Pol beta primer extension/strand displacement, fluorescence kinetic; Potency, µM (titrated, usually from 114 µM), inactives show at the top dose activity change, negative = inhibition, most hits filed as inhibitors; 340,000 tested, 1.3% active; AID 485314; note: potency is the fitted concentration of half-maximal effect; % is set by controls: 0 for no effect and ±100 for the full control effect
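Kinetic readout of DNA synthesis with strand displacement by Pol beta. Compound and 10 nM enzyme sit 15 min at room temperature; 50 nM substrate starts the reaction, read immediately and at 10 min.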
WRN helicase inh-1 – blocks human WRN helicase. WRN helicase unwinding, fluorescent forked duplex, kinetic. 360,000 tested, 0.46% active. Q14191. Potency, µM (series often up to 114 µM), for inactives: at the highest dose activity change, negative = inhibition, usual class: inhibitors; note: potency is the fitted concentration of half-maximal effect; % is set by controls: 0 for no effect and ±100 for the full control effect; nearly all actives have a fitted effect of over 55% in size
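Enzyme (20 nM final) and test compound sit together 15 min at room temperature before substrate addition. Substrate is a single-forked duplex oligonucleotide (100 nM) labelled with fluorophore and quencher, with 2 mM ATP; helicase unwinding raises red fluorescence, read kinetically.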
Pol eta inh-1 – inhibitors of human DNA polymerase eta; Q9Y253; recombinant Pol eta, fluorescent DNA replication assay; Potency, µM (highest dose often 114 µM), for inactives: top-dose activity change, negative = inhibition, hits mostly inhibitors; 390,000 tested, 1.2% active; note: potency is the fitted concentration of half-maximal effect; % is set by controls: 0 for no effect and ±100 for the full control effect
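Pol eta (10 nM) was preincubated with compounds for 15 min at room temperature, after which fluorescent replication substrate (50 nM final) was added to start the reaction. Fluorescence was read kinetically at 0 and 10 min.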
POLI inh – DNA polymerase iota (human) inhibition | Q9UNA4 | Pol iota fluorescent replication assay, 10 min | Potency, µM (titrated, usually from 115 µM), for inactives: at the highest dose activity, negative = inhibition, actives largely listed as inhibitors | 390,000 tested, 1% active; note: potency is the fitted concentration of half-maximal effect
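Pol iota at 10 nM preincubated 15 min with compounds at room temperature; reaction started with fluorescent substrate, 50 nM final. Fluorescence read kinetically at 0 and 10 min; buffer-only wells as negative control.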
PI5P4Ka inh – inhibitors of human PI5P4K alpha. P48426. 330,000 tested, 1.2% active. PI5P4Kalpha enzyme, ADP-Glo luminescence, 60 min; active compounds read low. max response, %. AID 652105; active = max response of -50% or lower; inconclusive = between -30% and -50%; inactive = -30% or higher; note: value at the top dose of about 77 µM; % is set by controls: 0 for no effect and ±100 for the full control effect
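ADP-Glo luminescence end-point read after a 60 min room-temperature kinase reaction of PI5P4Kalpha plus substrate, initiated with ATP at 5 microM final. Buffer: 0.038 M HEPES pH 7.4, EGTA, 0.1% CHAPS, 5% DMSO.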
Pol kappa inh-2 – confirmation of human DNA polymerase kappa inhibitors; shares compounds with Pol eta inh-1; purified Pol-kappa, fluorescent strand-displacement substrate; Potency, µM, hits mostly inhibitors; 920 tested, 76% active; AID 720501; note: potency is the fitted concentration of half-maximal effect
Pol eta inh-2 – Pol eta (human) inhibition, cherry-pick confirmation. shares compounds with Pol eta inh-1. Pol eta primer extension, TAMRA/BHQ fluorescence, 10 min. Potency, µM, usual class: inhibitors. 2,600 tested, 64% active. AID 720502; note: potency is the fitted concentration of half-maximal effect
WRN helicase inh-2 – confirmation of human WRN helicase inhibitors. shares compounds with WRN helicase inh-1. WRN helicase DNA unwinding, fluorescence kinetic. Potency, µM (titrated, usually from 57.1 µM), inactives show at the highest dose activity, negative = inhibition, hits mostly inhibitors. 610 tested, 63% active; note: potency is the fitted concentration of half-maximal effect; nearly all actives have a fitted effect of over 65% in size
TO DNA binding – DNA binding via thiazole orange displacement; shares compounds with WRN helicase inh-1; thiazole orange DNA binding displacement, fluorescence; Potency, µM (doses to about 57.1 µM), without a hit: top-dose activity change, negative = inhibition, hits mostly inhibitors; 610 tested, 10% active; AID 720499;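 note: drop in dye fluorescence marks compound binding to DNA; potency is the fitted concentration of half-maximal effect; % is set by controls: 0 for no effect and ±100 for the full control effect; nearly all actives have a fitted effect of over 60% in size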
BLM helicase inh – blocks human BLM helicase in WRN counterscreen; shares compounds with WRN helicase inh-1; Recombinant BLM helicase DNA unwinding, red fluorescence; Potency, µM (top dose mostly 57.1 µM), for the others: top-dose activity change, negative = inhibition, hits mostly inhibitors; 610 tested, 60% active; AID 720503; note: potency is the fitted concentration of half-maximal effect; nearly all actives have a fitted effect of over 60% in size
Target sequence (P54132 whole entry, looked up): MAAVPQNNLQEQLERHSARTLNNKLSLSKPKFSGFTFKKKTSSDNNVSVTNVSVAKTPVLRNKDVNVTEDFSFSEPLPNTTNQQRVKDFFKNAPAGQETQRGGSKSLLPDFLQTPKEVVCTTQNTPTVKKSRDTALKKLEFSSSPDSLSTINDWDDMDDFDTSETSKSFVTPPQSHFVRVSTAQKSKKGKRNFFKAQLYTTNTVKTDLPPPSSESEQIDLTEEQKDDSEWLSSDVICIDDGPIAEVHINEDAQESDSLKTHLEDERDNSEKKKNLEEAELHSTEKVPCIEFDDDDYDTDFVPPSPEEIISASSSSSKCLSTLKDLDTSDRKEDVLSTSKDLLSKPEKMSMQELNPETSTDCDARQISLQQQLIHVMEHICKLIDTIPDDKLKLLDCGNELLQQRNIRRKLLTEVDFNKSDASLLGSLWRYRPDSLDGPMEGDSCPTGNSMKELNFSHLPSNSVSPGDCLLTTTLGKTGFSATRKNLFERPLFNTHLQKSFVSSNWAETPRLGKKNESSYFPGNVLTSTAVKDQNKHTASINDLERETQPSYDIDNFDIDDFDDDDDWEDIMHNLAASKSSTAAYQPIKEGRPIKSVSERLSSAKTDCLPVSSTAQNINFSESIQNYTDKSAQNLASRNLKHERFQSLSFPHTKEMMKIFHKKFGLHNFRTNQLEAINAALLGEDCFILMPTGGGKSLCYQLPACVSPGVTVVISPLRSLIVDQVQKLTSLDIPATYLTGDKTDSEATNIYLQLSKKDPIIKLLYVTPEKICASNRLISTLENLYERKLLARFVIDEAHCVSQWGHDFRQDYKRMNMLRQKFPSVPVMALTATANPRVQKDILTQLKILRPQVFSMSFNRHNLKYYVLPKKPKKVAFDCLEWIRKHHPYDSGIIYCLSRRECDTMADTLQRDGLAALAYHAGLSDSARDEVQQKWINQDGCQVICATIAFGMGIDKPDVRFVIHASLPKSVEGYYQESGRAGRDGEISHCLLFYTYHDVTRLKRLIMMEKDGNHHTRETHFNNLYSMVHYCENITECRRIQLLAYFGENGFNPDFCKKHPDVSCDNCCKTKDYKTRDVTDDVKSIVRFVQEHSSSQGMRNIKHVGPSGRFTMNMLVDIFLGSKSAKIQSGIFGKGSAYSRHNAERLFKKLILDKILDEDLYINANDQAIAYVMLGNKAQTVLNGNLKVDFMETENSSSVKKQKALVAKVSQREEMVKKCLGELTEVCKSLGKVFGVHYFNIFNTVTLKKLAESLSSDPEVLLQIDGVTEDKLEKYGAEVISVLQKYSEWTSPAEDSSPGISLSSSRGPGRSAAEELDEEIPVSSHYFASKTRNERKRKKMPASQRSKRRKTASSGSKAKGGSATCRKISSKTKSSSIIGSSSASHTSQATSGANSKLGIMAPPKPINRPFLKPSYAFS
ADP-Glo counter – ADP-Glo luciferase interference, PI5P4K counter-screen | shares compounds with PI5P4Ka inh | ADP-Glo detection counter-screen, luciferase luminescence, no enzyme | Potency, µM (doses to about 76.9 µM), for inactives: at the top dose activity change, negative = inhibition, usual class: inhibitors | 1,100 tested, under 10 active
An asterisk follows results filed as active; [ ] = dose if it differs, or a comment. Unless noted, calls come from the whole dose curve; as a rule, active = well fitted curve in the direction sought with a large enough effect; inconclusive = small, poorly fitted or top-dose-only effect, or another doubt; inactive = no such curve, though single readings can be large; an effect the other way counts as inactive or inconclusive.

How did Cc1ccc(-c2csc(NS(=O)(=O)c3cccc(F)c3)n2)o1 do in these assays?
Pol kappa inh-1: inconclusive; WRN helicase inh-1: 31.6µM*; Pol eta inh-1: 25.1µM*; POLI inh: inconclusive; PI5P4Ka inh: -67.7*; Pol eta inh-2: inconclusive; WRN helicase inh-2: 24.1µM*; TO DNA binding: -28.5%; BLM helicase inh: inconclusive; ADP-Glo counter: 1.9%

Results for Nc1nnc(SCC(=O)N2CCCCC2)s1 ?
Pol kappa inh-1: -11.9%; Pol beta inh: 36.4%; WRN helicase inh-1: 6.8%; Pol eta inh-1: -3.3%; POLI inh: -0.8%; PI5P4Ka inh: 0.6

Results for O=C(COC(=O)CCC(=O)c1ccc(Cl)cc1)NCc1ccco1 ?
Pol kappa inh-1: inconclusive; Pol beta inh: 35.5µM*; WRN helicase inh-1: inconclusive; Pol eta inh-1: 25.1µM*; POLI inh: 44.7µM*; PI5P4Ka inh: -51.5*; Pol eta inh-2: 75.7*; ADP-Glo counter: 0.3%

Results for COC(=O)C1=C(O)/C(=C\c2ccc(CNC(=O)C(=O)Nc3ccc(C)cc3)o2)N=C1C ?
Pol kappa inh-1: -42.7%; Pol beta inh: inconclusive; WRN helicase inh-1: inconclusive; Pol eta inh-1: inconclusive; POLI inh: inconclusive; PI5P4Ka inh: -11.8

What do the screens show for `CSc1nc2c(c(=O)[nH]1)C(c1cccs1)C1=C(CCCC1=O)N2` (stereo not given)?
Pol kappa inh-1: inconclusive; Pol beta inh: 28.2µM*; WRN helicase inh-1: -34.9%; Pol eta inh-1: 15.8µM*; POLI inh: inconclusive; PI5P4Ka inh: -69.8*; Pol eta inh-2: inconclusive; ADP-Glo counter: 4.0%

What do the screens show for `COc1ccc(NC(=O)c2cc3ccccc3cc2OC)cc1`?
Pol kappa inh-1: inconclusive; Pol beta inh: 7.7%; WRN helicase inh-1: -14.3%; Pol eta inh-1: -12.8%; POLI inh: inconclusive; PI5P4Ka inh: -2.7

How did COc1cccc(CNC(=O)CN2c3cccc4cccc(c34)S2(=O)=O)c1 do in these assays?
Pol kappa inh-1: inconclusive; WRN helicase inh-1: -9.8%[11.6 µM]; Pol eta inh-1: 14.1µM*; POLI inh: 44.7µM*; PI5P4Ka inh: -64.5*; Pol eta inh-2: inconclusive; ADP-Glo counter: -6.5%

What do the screens show for `CN(C)c1ccc2nc3ccc(=O)cc-3sc2c1`?
WRN helicase inh-1: 56.2µM*; Pol eta inh-1: 39.8µM*; PI5P4Ka inh: -72.7*; Pol eta inh-2: inconclusive; ADP-Glo counter: inconclusive

How did Cc1ccc(NC(=O)C(C)OC(=O)c2cc(=O)[nH]c3ccccc23)cc1S(=O)(=O)N1CCOCC1 (stereo not given) do in these assays?
Pol kappa inh-1: 89.1µM*; WRN helicase inh-1: inconclusive; Pol eta inh-1: 17.8µM*; POLI inh: 25.1µM*; PI5P4Ka inh: -61.1*; Pol eta inh-2: inconclusive; ADP-Glo counter: 1.6%

Results for CC(C)CC(=O)Nc1ccc2nc(SCC(=O)N3CCc4ccccc43)sc2c1 ?
Pol kappa inh-1: -15.9%; Pol beta inh: -14.9%; Pol eta inh-1: -10.2%; POLI inh: -3.9%

What do the screens show for `c1ccc2c(OCCCCN3CCOCC3)cccc2c1`?
Pol kappa inh-1: inconclusive; Pol beta inh: 17.9%; WRN helicase inh-1: -4.5%[11.6 µM]; Pol eta inh-1: -98.2%; POLI inh: inconclusive; PI5P4Ka inh: -13.9; ADP-Glo counter: 0.8%

Results for O=C(O)c1cc(-c2ccc(-c3c(-c4ccc5c(c4)OCO5)noc3-c3ccsc3)cc2)nc2ccccc12 ?
Pol kappa inh-1: -29.7%; Pol beta inh: -15.2%; WRN helicase inh-1: inconclusive; Pol eta inh-1: 79.4µM*; POLI inh: inconclusive; PI5P4Ka inh: -70.7*; Pol kappa inh-2: inconclusive; ADP-Glo counter: 0.4%

Results for CN(c1ccccc1C(=O)O)S(=O)(=O)c1ccc2c3c(cccc13)C(=O)N2 ?
Pol kappa inh-1: 79.4µM*; Pol beta inh: 12.6µM*; WRN helicase inh-1: inconclusive; Pol eta inh-1: 12.6µM*; POLI inh: inconclusive; PI5P4Ka inh: -56.0*; Pol eta inh-2: inconclusive; ADP-Glo counter: -2.5%

Results for CCSC1=N/C(=C\c2ccc(C(=O)O)cc2)C(=O)S1 ?
Pol kappa inh-1: -6.9%; Pol beta inh: 1.4%; WRN helicase inh-1: -23.4%; Pol eta inh-1: -9.2%; POLI inh: 27.8%; PI5P4Ka inh: -2.0

Results for O=C(CSc1nc(=O)n2cc(Cl)ccc2n1)Nc1ccc2c(c1)OCCO2 ?
Pol kappa inh-1: -43.7%; WRN helicase inh-1: inconclusive; Pol eta inh-1: 28.2µM*; POLI inh: -19.1%; PI5P4Ka inh: -54.3*; Pol eta inh-2: inconclusive; ADP-Glo counter: -4.1%

How did NC(=O)c1c(NC(=O)C2c3ccccc3Oc3ccccc32)sc2c1CCCCC2 do in these assays?
Pol kappa inh-1: -28.3%; Pol beta inh: 44.7µM*; WRN helicase inh-1: -12.0%[11.6 µM]; Pol eta inh-1: 35.5µM*; POLI inh: inconclusive; PI5P4Ka inh: -54.2*; Pol eta inh-2: inconclusive; ADP-Glo counter: 3.9%

Results for C/C=C\C(=O)Nc1cccc(C2=NOC3(C2)C[C@@H](C(N)=O)N(C(=O)C2(C)CC2)C3)c1 (stereo not given in full) ?
Pol kappa inh-1: -4.2%; Pol beta inh: -7.8%; WRN helicase inh-1: 8.1%; Pol eta inh-1: -11.8%; POLI inh: -4.8%; PI5P4Ka inh: -3.1

Results for N#Cc1ccc(COC(=O)CC(NC(N)=O)c2ccc(Cl)cc2)cc1 (stereo not given) ?
Pol kappa inh-1: -15.2%; Pol beta inh: 11.0%; WRN helicase inh-1: 3.5%; Pol eta inh-1: inconclusive; POLI inh: 1.7%; PI5P4Ka inh: inconclusive; ADP-Glo counter: 3.8%
